Data as given in PubChem BioAssay (NCATS).
Records with an inconclusive call do not appear. Active and inactive are the calls of the source. The call rests on the fitted dose curve; in most records, active means well fitted curve in the direction sought with a large enough effect; inconclusive means small, poorly fitted or top-dose-only effect, or another doubt; inactive means no such curve, though single readings can be large; an effect the other way counts as inactive or inconclusive.

Tested on: Zika virus NS2B-NS3 protease (linked construct)
Assay: Confirmatory screen NINDS AMC qHTS for Zika virus inhibitors (AID 1347152); further: nearly all actives have a fitted effect of over 70% in size;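 on activity change, negative = inhibition: AMC fluorescence gain from cleaved Bz-Nle-KRR-AMC substrate over 15 min; top concentration of the series differs between compounds; 0% = no-inhibitor control and -100% = no-enzyme control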
Settings: Purified linked NS2B-NS3, AMC substrate fluorescence; series mostly up to 56.6 µM; activity change, negative = inhibition: at the top concentration
Method in brief: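 Linked NS2B-NS3 1 nM, Tris pH 8.0/0.01% Tween 20; cpd 15 min RT dark; + Nle-KRR-AMC 10 µM (Km 18.3 µM); read 0 and 15 min, 340/450 nm; %inh vs controls, 4-param Hill.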
Potency means the concentration at half of the fitted maximal effect.

| Compound | activity change, negative = inhibition | Potency |
| --- | --- | --- |
| COC(=O)C1=C(C)NC(C)=C(C(=O)OC)C1c1cccc(NC(=O)NCCCN2CCC(c3cccc(OC)c3)CC2)c1 | 15.1% (inactive) |  |
| COc1ccc(Br)cc1S(=O)(=O)NC(=O)/C=C/c1ccccc1Cc1ccc2ccccc2c1 |  | 10.8 µM (active) |
| CN1CCN(c2cc3c(nn2)Oc2ccccc2N3C)CC1 |  | 10.5 µM (active) |

Tested on: not listed separately
Assay: Confirmatory screen NINDS Rhodamine qHTS for Zika virus inhibitors (AID 1347161); further: nearly all actives have a fitted effect of over 60% in size;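 on activity change, negative = inhibition: purified Zika NS2B-NS3 protease with linked NS2B cofactor domain and Rhodamine110 peptide substrate; plate controls were no-inhibitor control for no effect and no-enzyme control for full effect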
Settings: purified enzyme assay, Rhodamine110 substrate fluorescence, 15 min; series mostly up to 114 µM; activity change, negative = inhibition: at the top concentration
Method in brief: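 Purified NS2B-NS3 protease with the NS2B hydrophilic domain joined by a flexible linker (25 nM) in 10 mM Tris-HCl pH 8.0, 0.01% Tween 20, preincubated 15 min at RT with compound; Rhodamine110 peptide substrate 1.5 µM; fluorescence change over 15 min; 4-parameter Hill fit.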

| Compound | activity change, negative = inhibition | Potency |
| --- | --- | --- |
| COC(=O)C1=C(C)NC(C)=C(C(=O)OC)C1c1cccc(NC(=O)NCCCN2CCC(c3cccc(OC)c3)CC2)c1 | 995% (inactive) |  |
| C=C[C@@H]1CN2CC[C@@H]1C[C@H]2[C@H](O)c1ccnc2ccc(OC)cc12 | 22.2% (inactive) |  |
| COc1ccc(Br)cc1S(=O)(=O)NC(=O)/C=C/c1ccccc1Cc1ccc2ccccc2c1 |  | 1.96 µM (active) |
| CN1CCN(c2cc3c(nn2)Oc2ccccc2N3C)CC1 | -19.9% [at 64.7 µM] (inactive) |  |
